# Measurements from PubChem BioAssay (NCATS).
# Where “and” joins values, the source holds several entries; their conditions need not be identical. Equal entries are not always repeated. Inconclusive results are not listed. Where a call stands in place of a potency, no number is given. Calls of active or inactive are those of the source. Calls follow the shape of the dose curve; as a rule, active = well fitted curve in the direction sought with a large enough effect; inconclusive = small, poorly fitted or top-dose-only effect, or another doubt; inactive = no such curve, though single readings can be large; an effect the other way counts as inactive or inconclusive.
# Biological target: Papain (Carica papaya) (UniProt P00784)
# Experiment: Primary qHTS assay for inhibitors of the protease papain (AID 1645873);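 also: papain turnover of Z-FR-AMC read as the AMC fluorescence gain over 10 min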
# Details: papain Z-FR-AMC cleavage, AMC fluorescence; series mostly up to 49.8 µM
# Sequence of Papain (Carica papaya) (P00784 whole entry, looked up): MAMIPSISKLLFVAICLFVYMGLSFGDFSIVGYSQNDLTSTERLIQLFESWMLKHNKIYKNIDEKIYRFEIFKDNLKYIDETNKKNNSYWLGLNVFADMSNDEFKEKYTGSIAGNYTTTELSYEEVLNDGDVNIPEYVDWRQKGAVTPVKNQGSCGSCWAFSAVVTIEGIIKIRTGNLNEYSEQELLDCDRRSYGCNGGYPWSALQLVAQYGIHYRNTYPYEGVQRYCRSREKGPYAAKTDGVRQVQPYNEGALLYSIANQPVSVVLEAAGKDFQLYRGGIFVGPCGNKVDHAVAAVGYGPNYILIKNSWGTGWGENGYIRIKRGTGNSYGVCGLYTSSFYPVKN
row,SMILES,outcome
1,CCOC(=O)[C@H](CCc1ccccc1)N[C@@H](C)C(=O)N1[C@H](C(=O)O)C[C@H]2CCCC[C@@H]21,inactive
2,CN=C(N)NCCC[C@H](N)C(=O)O,inactive
3,NC(N)=NCc1cccc(I)c1,inactive

# System: not listed separately
# Experiment: Primary qHTS for inhibitors of nuclear receptor binding SET domain protein 2 (NSD2) in an isogenic RCH-ACV NSD2 p.E1099K mutant (9B) (AID 1645876); also: nearly all actives have a fitted effect of over 70% in size; also: potency is read from the fitted curve at half-maximal effect
# Details: RCH-ACV (leukaemia line) NSD2 E1099K (9B) viability, CellTiter-Glo, 72 h; series mostly up to 44.9 µM
row,SMILES,Potency
1,CCCCN1C[C@H](O)[C@@H](O)[C@H](O)[C@H]1CO,inactive
2,CN(C)CCC[C@@]1(c2ccc(F)cc2)OCc2cc(C#N)ccc21,inactive
3,CCO[C@@H]1O[C@H](C(COCc2ccccc2)OCc2ccccc2)[C@H](OCc2ccccc2)[C@H]1O (stereo partly drawn),23.7 µM (active)
4,CCNC(=O)NCc1cccc(Cl)c1,inactive
5,Nc1nc(Cl)nc2c1ncn2[C@@H]1O[C@H](CO)[C@@H](O)[C@@H]1F,10.6 nM (active) and 52.5 nM (active)
6,O=C(N/N=C/c1ccc([N+](=O)[O-])o1)c1ccc(O)cc1,5.96 µM (active)
7,OC[C@H]1O[C@@H]2O[C@H]3[C@H](O)[C@@H](O)[C@@H](O[C@H]4[C@H](O)[C@@H](O)[C@@H](O[C@H]5[C@H](O)[C@@H](O)[C@@H](O[C@H]6[C@H](O)[C@@H](O)[C@@H](O[C@H]7[C@H](O)[C@@H](O)[C@@H](O[C@H]8[C@H](O)[C@@H](O)[C@@H](O[C@H]1[C@H](O)[C@H]2O)O[C@@H]8CO)O[C@@H]7CO)O[C@@H]6CO)O[C@@H]5CO)O[C@@H]4CO)O[C@@H]3CO,inactive
8,O=C(O)CCc1nc2ccccc2[nH]1,inactive
9,CCCCCCCCCCCCCCC[C@H](O)[C@@H](N)CO,4.73 µM (active)
10,CC[C@H](c1ccc(O)cc1)[C@@H](CC)c1ccc(O)cc1,11.9 µM (active)
